Bioassay records (PubChem)
VLA-4 inh: inhibition in a human VLA-4 binding assay | P13612 | VLA-4 expressing cells, ligand binding flow cytometry | inhibition, % (about 7 µM as worked out from the volumes in the protocol) | 330,000 compounds, 0.2% hits; in the data active means inhibition above about 50%
MEKK2 mut-MEK5: signal of MEK5 binding to mutant human MEKK2 PB1 domain | AID 1530 | bead flow cytometry, Alexa488-MEK5 binding to MEKK2 mutant | percent response, % at 10 µM | 290,000 compounds, 0.35% hits; in the data active means percent response above about 24%, passing the limit was not always enough
MEKK3 PB1 HTS: raises or lowers MEK5 binding to the human MEKK3 PB1 domain; 290,000 compounds, 1.4% hits; binding response (% of control), % at 10 µM; Q99759; bead-based flow cytometry, Alexa488-MEK5 binding to MEKK3; actives lie on both sides; 0 = blocked by unlabeled MEK5, 100 = vehicle;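 active means binding response more than 3 SD above or below the average of its plate-row segment, actives on both sides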;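 further: Alexa488 bead fluorescence after subtracting the streptavidin-only scavenger bead signal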
Target sequence (Q99759 whole entry, looked up, the tested form may be a part): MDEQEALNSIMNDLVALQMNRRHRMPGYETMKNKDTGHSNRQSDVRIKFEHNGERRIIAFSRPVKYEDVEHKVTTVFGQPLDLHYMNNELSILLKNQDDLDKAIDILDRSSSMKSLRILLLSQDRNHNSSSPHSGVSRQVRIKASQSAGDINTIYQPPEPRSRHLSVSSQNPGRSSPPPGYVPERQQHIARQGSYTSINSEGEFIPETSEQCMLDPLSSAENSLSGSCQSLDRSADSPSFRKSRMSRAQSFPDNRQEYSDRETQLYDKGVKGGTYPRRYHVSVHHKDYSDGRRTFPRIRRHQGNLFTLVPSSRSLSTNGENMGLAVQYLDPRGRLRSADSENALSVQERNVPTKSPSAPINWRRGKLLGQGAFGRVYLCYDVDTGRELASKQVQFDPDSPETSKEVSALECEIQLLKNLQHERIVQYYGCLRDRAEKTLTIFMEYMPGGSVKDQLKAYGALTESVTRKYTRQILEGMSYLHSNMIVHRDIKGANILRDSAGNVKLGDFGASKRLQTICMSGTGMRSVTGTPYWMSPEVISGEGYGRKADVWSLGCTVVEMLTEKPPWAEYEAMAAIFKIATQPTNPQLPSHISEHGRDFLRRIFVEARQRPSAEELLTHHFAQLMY
MEKK2wt PB1 HTS: raises or lowers MEK5 binding to wildtype human MEKK2 PB1 domain; 290,000 compounds, 1.1% hits; Q9Y2U5; bead flow cytometry, Alexa488-MEK5 binding to MEKK2 WT; actives lie on both sides; binding response (% of control), % at 10 µM; in the data active means binding response below about 67% or above about 130%
MEKK2wt confirm: raises or lowers MEK5 binding to wildtype human MEKK2, retest. 5,900 compounds, 2.4% hits. shares compounds with MEKK3 PB1 HTS. bead flow cytometry, Alexa488-MEK5 binding to MEKK2 WT; actives lie on both sides. AID 1892. binding response (% of control), % at 10 µM; in the data active means binding response below about 16% or above about 210%; inactive means in between
MEKK2mut-MEK5: signal of MEK5 binding to mutant human MEKK2, retest; shares compounds with MEKK3 PB1 HTS; AID 1893; percent response, % at 10 µM; 5,900 compounds, 2% hits; bead flow cytometry, Alexa488-MEK5 binding to MEKK2 mutant; in the data active means percent response mostly above about 71%, no sharp cut-off; inactive means mostly below about 38%;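 further: higher means compound restores mutant binding toward wildtype level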
MEKK3-MEK5 inh: confirmation of inhibitors of MEK5 binding to human MEKK3. shares compounds with MEKK3 PB1 HTS. bead flow cytometry, Alexa488-MEK5 binding to MEKK3; active compounds read low. binding response (% of control), % at 10 µM. 5,900 compounds, 1.8% hits. AID 1894;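 active means binding response below 72% of control, or above a set upper limit, though filed actives all read lower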;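 further: 100% = DMSO only wells and 0% = binding blocked by excess unlabeled MEK5; lower values mean stronger disruption of MEK5 binding to MEKK3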
Active calls of the source: *; i = inactive; nt = no result shown; [ ] = dose if it differs, or a comment. A selection: hits, their analogues and other compounds. The true share with any hit is near 2.2%.

SMILES	VLA-4 inh	MEKK2 mut-MEK5	MEKK3 PB1 HTS	MEKK2wt PB1 HTS	MEKK2wt confirm	MEKK2mut-MEK5	MEKK3-MEK5 inh
CN(C)CCCN(C(=O)CCOc1ccccc1)c1nc2c(F)cccc2s1	nt	41	105	146*	142	24	106
O=C1S/C(=C/c2ccccc2)C(=O)N1CC(O)Cn1c2ccccc2c2ccccc21 (centres undefined)	13	-1	75*[inhibitor]	91	89	-6	81
COc1cc(OC)c(CN2CCc3c([nH]c4ccccc34)C2)cc1Br	-32	30*	103	122	128	15	107
CSC1=N/C(=C/c2cccnc2)C(=O)N1Cc1ccccc1	10	2	99	99	nt	nt	nt
CC(=O)Nc1ccc(OCC(O)CN2C(C)(C)CC(O)CC2(C)C)cc1 (centres undefined)	-6	-1	74*[inhibitor]	96	102	-3	100
CNC(=S)NCCc1ccccc1	-5	7	103	103	nt	nt	nt
O=C(Nc1ccccc1)N(C1=NCCCCS1)c1cccc2ccccc12	-7	4	127*	116	102	4	98
Cc1cc2cc(CNS(=O)(=O)c3ccc4ccccc4c3)ccc2n1C	-12	2	100	96	nt	nt	nt
CCC(C)[C@@H](CN)NCC1(c2ccccc2)CC1 (some centres undefined)	-19	nt	nt	nt	nt	nt	nt
Cc1cccc([N+](=O)[O-])c1NC(=O)COC(=O)c1nc2nccc(C)n2n1	-22	nt	nt	nt	nt	nt	nt
CCCCNC(=S)Nc1ccc(-c2nc3ccc(C)cc3s2)cc1	nt	0	134*	105	105	3	107
COc1ccc(C)cc1Nc1n[n+](-c2ccccc2)c(-c2cc(OC)c(OC)cc2Br)s1	-45	26*	103	134*	154	40	109
CN(C)c1ccc(C(=O)/C=C/c2ccc(Br)cc2)cc1	-11	-2	97	93	nt	nt	nt
COc1ccc(CC(=O)NC(C)c2nnc(SCC(=O)Nc3ccccc3)n2C)cc1 (centres undefined)	24	1	103	100	nt	nt	nt
C/C(=N\NC(=O)COc1cc(C)cc(C)c1)c1cccc(NC(=O)C2CCC2)c1	-1	6	104	107	nt	nt	nt
Clc1ccc(/C(Cc2nc3ccccc3[nH]2)=N\Nc2ccccc2)cc1	0	42	110	153*	138	13	108
Cc1cc2c(cc1S(=O)(=O)N1CC(C)CC(C)C1)OCC(=O)N2 (centres undefined)	2	-3	98	93	nt	nt	nt
Cn1cc(CNCc2cn(C)nc2-c2ccc(C3CCCCC3)cc2)cn1	9	74*	117	205*	104	-5	99
CCOC(=O)c1cn(Cc2ccccc2)nn1	24	0	131*	101	100	-3	105
CCN(CC(=O)Nc1ccc(NC(C)=O)cc1)C(=O)C(c1ccccc1)c1ccccc1	43	0	131*	105	88	3	96
CCOC(=O)C1CCN(S(=O)(=O)c2ccc(Cl)cc2OC)CC1	4	4	99	102	nt	nt	nt
COc1cc(NC(=O)COC(=O)c2ccc(C)c(S(=O)(=O)N3CCCCC3)c2)c(C)cc1[N+](=O)[O-]	9	0	146*	108	105	1	102
O=C1N(Cc2cccc(Cl)c2)C[C@@H]2C[C@@H](c3c[nH]c4ccccc34)N3CCC[C@@]123	-15	22	63*[inhibitor]	nt	84	-10	72
CC(C)(C)NC(=O)c1oc2ccccc2c1COc1ccccc1	9	-1	69*[inhibitor]	102	103	-12	97
COc1ccc(-c2cnnc(N/N=C/c3ccc(O)cc3)n2)cc1	10	0	128*	117	102	3	100
SMILES	VLA-4 inh	MEKK2 mut-MEK5	MEKK3 PB1 HTS	MEKK2wt PB1 HTS	MEKK2wt confirm	MEKK2mut-MEK5	MEKK3-MEK5 inh
OC(COC(c1ccc(F)cc1)c1ccc(F)cc1)CN1CCc2ccccc2C1 (centres undefined)	26	1	136*	112	115	5	100
COc1cc(/C=N/NC(=O)C[n+]2ccccc2)cc(OC)c1OC	7	1	98	99	nt	nt	nt
O=C1CCCC(O)=C1N=Nc1ccc2c(c1)OCO2	8	1	146*	108	103	1	100
CCOc1ccc(C(=O)CCC(=O)Nc2cccc(S(=O)(=O)N3CCCCC3)c2)cc1	-21	nt	nt	nt	nt	nt	nt
CC(C)CCNC(=O)COc1ccc2c(c1)C(=O)CC(C)(C)O2	2	-3	99	98	nt	nt	nt
CCOC(=O)N1CCN(c2c(N3CCN(c4ccccc4F)CC3)c(=O)c2=O)CC1	1	-5	72*[inhibitor]	82	75	-23	70*
C/C(=N\Nc1nc2ccccc2s1)c1ccc(Br)s1	22	26	111	138*	119	15	106
Cc1ccc(CNC(=O)CSc2nc(=O)n3cccc(C)c3n2)cc1	0	nt	nt	nt	nt	nt	nt
CCOC(=O)C1=C(C)Nc2sc(C(=O)c3ccc(C)cc3)c(N)c2C1c1ccc(C(=O)OC)cc1 (centres undefined)	-26	1	149*	109	98	-3	101
CC(C)Cc1ccc(CN2CCCC(NC(=O)CCN3CCCCC3=O)C2)cc1 (centres undefined)	-2	5	101	116	nt	nt	nt
COc1ccc(N=C2NC(=O)/C(=C/c3ccc(O)c(OC)c3)S2)cc1	6	-1	146*	107	102	-1	99
CCOC(=O)c1c(-c2ccccc2)oc2ccc(OCC(O)CNCCN(C)C)cc12 (centres undefined)	29	31*	100	165*	179	50	108
Cc1ccnc(NC(=O)c2cccc(S(=O)(=O)N3CCN(c4ccc(F)cc4)CC3)c2)c1	-4	nt	nt	nt	nt	nt	nt
CCc1ccc(NC(=O)C(C)n2nc(C)c([N+](=O)[O-])c2C)cc1 (centres undefined)	6	-2	68*[inhibitor]	75	92	-7	91
CCN(Cc1ccccc1)C(=O)CCS(=O)(=O)c1ccc2c(c1)n(C)c(=O)c(=O)n2C	-12	0	94	95	nt	nt	nt
CCOC(=O)C1=C(C)NC(C)=C(C(=O)OCC)C1C(=O)OCC(=O)NCc1ccc(F)cc1	1	nt	nt	nt	nt	nt	nt
C#CCOCCOCCOCCNc1nc(N2CCN(C(=O)[C@H](C)n3cc(CCCN=C(N)N)nn3)CC2)nc(N2CCN(C(=O)[C@H](C)n3cc(CCCN=C(N)N)nn3)CC2)n1	nt	8	107	110	nt	nt	nt
COc1cc(OC)c2c(C)cc(=O)oc2c1C(CCN1CCOCC1)c1ccc(N(C)C)cc1 (centres undefined)	nt	5	92	100	nt	nt	nt
O=C(c1ccc2[nH]c(=O)c(=O)[nH]c2c1)N1CCN(Cc2ccccc2)CC1	7	0	98	100	nt	nt	nt
CC1(C)NC(=O)N(CC(O)Cn2nnc3ccccc32)C1=O (centres undefined)	-1	-12	80*[inhibitor]	88	115	11	105
CNC(=O)COc1ccccc1C(=O)Nc1ccc2c(c1)oc1ccccc12	38	1	103	101	nt	nt	nt
